zVAD death inh: inhibitors of zVAD-triggered necroptosis, primary screen, L929 cells; AID 1377, 2008; viability rescue, % at 10 µM; L929 zVAD necroptosis rescue, ATP luminescence, 24 h; with zVAD 60 µM; 220,000 tested, 0.38% active;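 active = activation, scaled between plate controls, above about 75%, limit read from the data; inactive = activation under that limit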;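 also: 0% = zVAD with DMSO and 100% = DMSO alone without zVAD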
Mcl1 Noxa PPI: Mcl-1/Noxa binding inhibitors, primary screen, biochemical, TR-FRET, 1536-well; Induced myeloid leukemia cell differentiation protein Mcl-1 (Homo sapiens), Q07820; TR-FRET Mcl-1/Noxa peptide binding, 2 h; inhibition, % at 21.7 µM; 220,000 tested, 1.5% active;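 active = compounds that cut the protein-peptide binding signal by more than 50% relative to plate controls in a single-dose test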;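 also: His-tagged Mcl-1 with rhodamine Noxa BH3 peptide and terbium anti-His antibody; 0% = Mcl-1 plus Noxa peptide wells and 100% = peptide-only wells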
Target sequence (Q07820 whole entry, looked up): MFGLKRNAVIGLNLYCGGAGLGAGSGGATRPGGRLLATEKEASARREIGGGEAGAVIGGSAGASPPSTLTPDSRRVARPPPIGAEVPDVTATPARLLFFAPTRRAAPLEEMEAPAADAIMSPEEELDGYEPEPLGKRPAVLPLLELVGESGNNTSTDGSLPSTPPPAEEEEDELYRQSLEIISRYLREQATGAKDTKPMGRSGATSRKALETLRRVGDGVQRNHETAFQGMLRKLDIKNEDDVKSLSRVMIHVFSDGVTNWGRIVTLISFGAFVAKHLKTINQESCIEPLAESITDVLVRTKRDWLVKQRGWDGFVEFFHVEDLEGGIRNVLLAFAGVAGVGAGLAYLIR
TNF death inh: inhibitors of TNF-alpha triggered necroptosis, primary screen, cell-based, Jurkat FADD-/-, single concentration. Jurkat FADD-/- TNF necroptosis rescue, ATP luminescence, 24 h; 0 = TNF only, 100 = no-TNF cells. activation (protection from cell death), % at 10 µM. 220,000 tested, 0.068% active;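 active = activation, meaning protection from cell death, of at least 50% relative to plate controls; inactive = activation below 50%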;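 also: necroptosis triggered by 40 ng/mL TNF-alpha added together with compound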
Mcl1 Bid PPI: Mcl-1/Bid binding inhibitors, primary screen, biochemical, TR-FRET, 1536-well; Induced myeloid leukemia cell differentiation protein Mcl-1 (Homo sapiens), Q07820; TR-FRET Mcl-1/Bid-Dy647 peptide binding; inhibition, % at 21.7 µM; 220,000 tested, 0.97% active; AID 1021, 2008;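 active = compounds that cut the binding signal by more than half at the single screening dose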;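 also: His-tagged Mcl-1 with europium anti-His antibody binding Bid BH3 peptide; 0% = Mcl-1 plus peptide wells and 100% = peptide-only wells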
Bim-Mcl-1: inhibitors of Bim peptide binding to Mcl-1, primary screen, biochemical, bead-based flow cytometry, multiplex; inhibition, % at 10 µM; AID 1009, 2008; Bim peptide-Mcl-1 binding; 190,000 tested, 0.1% active; Induced myeloid leukemia cell differentiation protein Mcl-1 (Homo sapiens), Q07820; in the data active = inhibition above about 40%;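 also: 0% = no compound tracer wells and 100% = peptide blocker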
m-calpain inh: inhibitors of pig calpain II, primary screen, biochemical, fluorogenic peptide substrate, 1536-well; inhibition, % at 16 µM; 220,000 tested, 0.37% active; AID 1236, 2008; purified calpain II, 30 min;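 active = inhibition above about 50%, limit read from the data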
Active calls of the source: *. An excerpt weighted towards active compounds, which were near 2.8% of everything screened.

What do the screens show for `COc1ccccc1CN1CN(S(=O)(=O)c2ccccc2)c2nc3ccccc3nc21`?
zVAD death inh: 0; Mcl1 Noxa PPI: -3; TNF death inh: 1; Mcl1 Bid PPI: 3; m-calpain inh: 5

Results for CCOC(=O)C(=O)N1CCC(C(=O)OCC)CC1 ?
zVAD death inh: 1; Mcl1 Noxa PPI: 7; TNF death inh: 1; Mcl1 Bid PPI: -10; m-calpain inh: -16

What do the screens show for `CCCCNC(=O)c1ccc2c(c1)N(CC)C(=O)c1ccccc1S2(=O)=O`?
zVAD death inh: 2; Mcl1 Noxa PPI: 2; TNF death inh: 4; Mcl1 Bid PPI: 12; Bim-Mcl-1: 10; m-calpain inh: 10

Results for CSc1nnc(-c2cc[n+](C)cc2)n1CCO ?
zVAD death inh: 0; Mcl1 Noxa PPI: 13; TNF death inh: 1; Mcl1 Bid PPI: -58; Bim-Mcl-1: 0; m-calpain inh: 12

Results for CN(C)S(=O)(=O)N1CCN(c2ccccc2)CC1 ?
zVAD death inh: 0; Mcl1 Noxa PPI: 15; TNF death inh: -2; Mcl1 Bid PPI: -29; Bim-Mcl-1: -5; m-calpain inh: -5

What do the screens show for `COc1ccccc1NC(=O)CSCc1nc2ccccc2[nH]1`?
zVAD death inh: 1; Mcl1 Noxa PPI: 13; TNF death inh: 2; Mcl1 Bid PPI: 52*; Bim-Mcl-1: -4; m-calpain inh: 0

How did O=[N+]([O-])c1ccc(-c2ccc(/C=N/c3c(-c4ccco4)nc4ccccn34)o2)c(Cl)c1 do in these assays?
zVAD death inh: 0; Mcl1 Noxa PPI: 62*; TNF death inh: -8; Mcl1 Bid PPI: 57*; Bim-Mcl-1: 6; m-calpain inh: -140

How did Fc1ccc(NC(=S)NCCc2ccccn2)cc1 do in these assays?
zVAD death inh: 0; Mcl1 Noxa PPI: 5; TNF death inh: -1; Mcl1 Bid PPI: -39; Bim-Mcl-1: 1; m-calpain inh: -116

What do the screens show for `Nc1c(C(=O)N/N=C/c2ccc(Cl)cc2)cnn1-c1ccccc1`?
zVAD death inh: 1; Mcl1 Noxa PPI: 7; TNF death inh: -1; Mcl1 Bid PPI: -5; m-calpain inh: -35

How did C=CCOC(=O)/C(=C\c1ccccc1)NC(=O)c1ccc(C)cc1 do in these assays?
zVAD death inh: 1; Mcl1 Noxa PPI: 117*; TNF death inh: 0; Mcl1 Bid PPI: -17; Bim-Mcl-1: 1; m-calpain inh: -25

How did Cc1nnc(Sc2nc3c(c(=O)n(C)c(=O)n3C)n2Cc2ccc(Cl)cc2)s1 do in these assays?
Mcl1 Noxa PPI: -5; TNF death inh: -1; Mcl1 Bid PPI: 5; Bim-Mcl-1: 0; m-calpain inh: 3

Results for CC12CCC(c3n[nH]c(=S)nc31)C2(C)C (centres undefined) ?
Mcl1 Noxa PPI: 20; TNF death inh: 0; Mcl1 Bid PPI: -11; Bim-Mcl-1: -9; m-calpain inh: 26

Results for O=C1CCCC(O)=C1C(C#Cc1ccccc1)C1=C(O)CCCC1=O ?
zVAD death inh: 1; Mcl1 Noxa PPI: 52*; TNF death inh: -5; Mcl1 Bid PPI: -4; Bim-Mcl-1: 0; m-calpain inh: -13

Results for CCn1c2ccccc2c2cc(N)ccc21 ?
zVAD death inh: 1; Mcl1 Noxa PPI: 62*; TNF death inh: -3; Mcl1 Bid PPI: -7; Bim-Mcl-1: -8; m-calpain inh: -232

How did CN(C)c1ccc(/C=N/NC(=O)c2cc(-c3ccc4c(c3)OCO4)n[nH]2)cc1 do in these assays?
zVAD death inh: -1; Mcl1 Noxa PPI: 60*; TNF death inh: -10; Mcl1 Bid PPI: 1; m-calpain inh: -221

Results for O=C1/C(=C/C=C/c2ccco2)SC(=S)N1NS(=O)(=O)c1ccccc1 ?
zVAD death inh: 0; Mcl1 Noxa PPI: 111*; TNF death inh: -4; Mcl1 Bid PPI: 74*; m-calpain inh: 49

Results for COc1ccc2c(CC(=O)Nc3ccc(OC)nc3)coc2c1 ?
zVAD death inh: 1; Mcl1 Noxa PPI: -8; TNF death inh: 1; Mcl1 Bid PPI: -23; Bim-Mcl-1: 0; m-calpain inh: -7

How did COc1ccc(NCC(=O)N/N=C/c2cc([N+](=O)[O-])ccc2N2CCCC2)cc1 do in these assays?
zVAD death inh: 2; Mcl1 Noxa PPI: 28; TNF death inh: 1; Mcl1 Bid PPI: -49; Bim-Mcl-1: 0; m-calpain inh: -44

Results for CCN(CC)C(=O)c1ccc(N)cc1 ?
zVAD death inh: 4; Mcl1 Noxa PPI: -9; TNF death inh: 1; Mcl1 Bid PPI: -21; Bim-Mcl-1: 0; m-calpain inh: -3

What do the screens show for `Cc1ccc(Nc2nnc(-c3ccccc3N)o2)cc1C`?
zVAD death inh: 0; Mcl1 Noxa PPI: -4; TNF death inh: 1; Mcl1 Bid PPI: -18; m-calpain inh: -70

What do the screens show for `Cc1ccc(/C=c2\sc3nc(-c4ccco4)nn3c2=O)o1`?
zVAD death inh: 0; Mcl1 Noxa PPI: 77*; TNF death inh: -1; Mcl1 Bid PPI: 25; Bim-Mcl-1: 5; m-calpain inh: -75

What do the screens show for `COc1ccc2nc(NC(=O)c3ccc(-c4cccc([N+](=O)[O-])c4)o3)sc2c1`?
zVAD death inh: 0; Mcl1 Noxa PPI: 62*; TNF death inh: 0; Mcl1 Bid PPI: 79*; Bim-Mcl-1: 10; m-calpain inh: -61

Results for COc1ccccc1NC(=O)CC(c1ccc(OC(C)C)cc1)c1ccccc1OC (centres undefined) ?
zVAD death inh: 2; Mcl1 Noxa PPI: -11; TNF death inh: 2; Mcl1 Bid PPI: -26; Bim-Mcl-1: -19; m-calpain inh: -20

What do the screens show for `O=C(N/N=C/C=C/c1ccc(Br)cc1)C(O)c1ccccc1` (centres undefined)?
zVAD death inh: 0; Mcl1 Noxa PPI: 15; TNF death inh: 3; Mcl1 Bid PPI: -17; Bim-Mcl-1: 0; m-calpain inh: -1

How did O=C(O)CC(CCc1ccccc1)OC1OC(CO)C(O)C(O)C1O (centres undefined) do in these assays?
zVAD death inh: 0; Mcl1 Noxa PPI: 92*; TNF death inh: -1; Mcl1 Bid PPI: -60; m-calpain inh: -23

How did O=C(O)c1cccc(-c2ccc(/C=N/Nc3ccc([N+](=O)[O-])cc3)o2)c1 do in these assays?
zVAD death inh: 1; Mcl1 Noxa PPI: 23; TNF death inh: 3; Mcl1 Bid PPI: -51; m-calpain inh: -23

Results for C=CCn1c(O)c(C2=c3ccccc3=NC2=O)s/c1=N/c1nccs1 ?
zVAD death inh: 0; Mcl1 Noxa PPI: 48; TNF death inh: -2; Mcl1 Bid PPI: 56*; Bim-Mcl-1: 0; m-calpain inh: -106
